Assay results: PubChem BioAssay AID1159580 (chemical genetic matrix, 2015)
The whole screen tested about 5,500 compounds, of which about 2,000 (36%) were called active. Inconclusive results (about 18%) are left out. Cut-off read from the data, not from the text of the source: active = normalized growth mostly below about 0.91 (no sharp cut-off); inconclusive = no clear call, values can overlap the other calls; inactive = mostly above about 0.92. Some of the results follow.

Assay: chemical genetic growth profiling, strain panel (AID 1159580);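 note: tested at 20 µM; growth read once vehicle control cultures reached saturation at 30 °C; 1 = growth at the plate median or of vehicle wells; lower values mean less growth of the strain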
Details: growth OD
[1] = S. cerevisiae deletion strains, locus YJR075W, strain HOC1, stronger effect = lower value
[2] = S. cerevisiae deletion strains, locus YMR307W, strain GAS1, stronger effect = lower value
[3] = S. cerevisiae deletion strains, locus YNL153C, strain GIM3, stronger effect = lower value

Measured: normalized growth

CN1CCC(c2c[nH]c3ccc(O)cc23)CC1
inactive: S. cerevisiae deletion strains, locus YAL040C, strain CLN3, stronger effect = lower value 0.986 | S. cerevisiae deletion strains, locus YCL061C, strain MRC1 (second series), stronger effect = lower value 1.01 | S. cerevisiae deletion strains, locus YDR150W, strain NUM1, stronger effect = lower value 1.01 | S. cerevisiae deletion strains, locus YDR363W, strain ESC2, stronger effect = lower value 1 | S. cerevisiae deletion strains, locus YER002W, strain NOP16, stronger effect = lower value 0.987 | [1] 1.01 | [2] 0.988 | [3] 0.948 | S. cerevisiae deletion strains, locus YNL175C, strain NOP13, stronger effect = lower value 1.01 | S. cerevisiae deletion strains, locus YNL197C, strain WHI3, stronger effect = lower value 0.999 | S. cerevisiae deletion strains, locus YNL224C, strain SQS1, stronger effect = lower value 1.02 | S. cerevisiae deletion strains, locus YOR083W, strain WHI5 (second series), stronger effect = lower value 1.04 | S. cerevisiae deletion strains, locus YPL055C, strain LGE1, stronger effect = lower value 0.996

CSCCC(NC=O)C(=O)NC(C)C(=O)O (stereo not drawn)
inactive: S. cerevisiae deletion strains, locus YBR021W, strain FUR4, stronger effect = lower value 0.982 | S. cerevisiae deletion strains, locus YBR229C, strain ROT2, stronger effect = lower value 0.989 | S. cerevisiae deletion strains, locus YCL029C, strain bik1, stronger effect = lower value 0.983 | S. cerevisiae deletion strains, locus YDL035C, strain GPR1, stronger effect = lower value 1.01 | S. cerevisiae deletion strains, locus YDL074C, strain BRE1, stronger effect = lower value 1.02 | S. cerevisiae deletion strains, locus YDL101C, strain DUN1, stronger effect = lower value 0.998 | S. cerevisiae deletion strains, locus YDL134C, strain PPH21, stronger effect = lower value 0.989 | S. cerevisiae deletion strains, locus YDL185W, strain tfp1, stronger effect = lower value 0.977 | S. cerevisiae deletion strains, locus YDL192W, strain arf1, stronger effect = lower value 0.972 | S. cerevisiae deletion strains, locus YDR101C, strain arx1, stronger effect = lower value 0.983 | S. cerevisiae deletion strains, locus YDR162C, strain NBP2, stronger effect = lower value 0.997 | S. cerevisiae deletion strains, locus YDR318W, strain mcm21, stronger effect = lower value 0.988 | S. cerevisiae deletion strains, locus YDR388W, stronger effect = lower value 0.985 | S. cerevisiae deletion strains, locus YDR502C, strain sam2, stronger effect = lower value 0.992 | S. cerevisiae deletion strains, locus YEL061C, strain CIN8, stronger effect = lower value 0.995 | S. cerevisiae deletion strains, locus YER110C, stronger effect = lower value 0.976 | S. cerevisiae deletion strains, locus YER155C, strain BEM2, stronger effect = lower value 0.993 | S. cerevisiae deletion strains, locus YER167W, strain BCK2, stronger effect = lower value 0.988 | S. cerevisiae deletion strains, locus YGL078C, strain dbp3, stronger effect = lower value 0.978 | S. cerevisiae deletion strains, locus YGL086W, strain mad1, stronger effect = lower value 0.996 | S. cerevisiae deletion strains, locus YGL248W, strain PDE1, stronger effect = lower value 1.01 | S. cerevisiae deletion strains, locus YGR078C, strain PAC10, stronger effect = lower value 1.03 | S. cerevisiae deletion strains, locus YGR135W, strain pre9, stronger effect = lower value 0.984 | S. cerevisiae deletion strains, locus YGR229C, strain SMI1, stronger effect = lower value 0.995 | S. cerevisiae deletion strains, locus YGR252W, strain gcn5, stronger effect = lower value 0.972 | S. cerevisiae deletion strains, locus YHR030C, strain SLT2, stronger effect = lower value 0.989 | S. cerevisiae deletion strains, locus YHR079C, strain IRE1 (second series), stronger effect = lower value 0.988 | S. cerevisiae deletion strains, locus YHR094C, strain hxt1, stronger effect = lower value 0.978 | S. cerevisiae deletion strains, locus YHR129C, strain ARP1, stronger effect = lower value 0.996 | S. cerevisiae deletion strains, locus YHR200W, strain rpn10, stronger effect = lower value 0.987 | S. cerevisiae deletion strains, locus YIL066C, strain RNR3, stronger effect = lower value 1 | S. cerevisiae deletion strains, locus YIL073C, strain SPO22, stronger effect = lower value 0.943 | S. cerevisiae deletion strains, locus YIL125W, strain kgd1, stronger effect = lower value 0.987 | S. cerevisiae deletion strains, locus YIR030C, strain dcg1, stronger effect = lower value 0.983 | S. cerevisiae deletion strains, locus YJL095W, strain BCK1, stronger effect = lower value 1.04 | S. cerevisiae deletion strains, locus YJL134W, strain LCB3, stronger effect = lower value 0.991 | S. cerevisiae deletion strains, locus YJL168C, strain set2, stronger effect = lower value 0.985 | S. cerevisiae deletion strains, locus YJL187C, strain SWE1 (second series), stronger effect = lower value 1.01 | S. cerevisiae deletion strains, locus YJR043C, strain POL32, stronger effect = lower value 1.02 | [1] 1.01 | S. cerevisiae deletion strains, locus YKL009W, strain mrt4, stronger effect = lower value 0.974 | S. cerevisiae deletion strains, locus YKL068W, stronger effect = lower value 0.986 | S. cerevisiae deletion strains, locus YKL085W, strain MDH1 (second series), stronger effect = lower value 1.01 | S. cerevisiae deletion strains, locus YKL085W, strain MDH1, stronger effect = lower value 1.01 | S. cerevisiae deletion strains, locus YKL190W, strain CNB1, stronger effect = lower value 1 | S. cerevisiae deletion strains, locus YKR001C, strain vps1, stronger effect = lower value 0.988 | S. cerevisiae deletion strains, locus YLR039C, strain RIC1, stronger effect = lower value 1.01 | S. cerevisiae deletion strains, locus YLR058C, strain SHM2, stronger effect = lower value 0.996 | S. cerevisiae deletion strains, locus YLR102C, strain apc9, stronger effect = lower value 0.98 | S. cerevisiae deletion strains, locus YLR262C, strain YPT6, stronger effect = lower value 1.04 | S. cerevisiae deletion strains, locus YLR268W, strain sec22, stronger effect = lower value 0.987 | S. cerevisiae deletion strains, locus YLR330W, strain CHS5, stronger effect = lower value 0.99 | S. cerevisiae deletion strains, locus YLR342W, strain FKS1 (second series), stronger effect = lower value 0.987 | S. cerevisiae deletion strains, locus YLR371W, strain rom2, stronger effect = lower value 0.972 | S. cerevisiae deletion strains, locus YLR418C, strain cdc73, stronger effect = lower value 0.994 | S. cerevisiae deletion strains, locus YML016C, strain PPZ1, stronger effect = lower value 0.993 | S. cerevisiae deletion strains, locus YML032C, strain rad52, stronger effect = lower value 0.987 | S. cerevisiae deletion strains, locus YML124C, strain tub3, stronger effect = lower value 0.981 | S. cerevisiae deletion strains, locus YMR078C, strain ctf18, stronger effect = lower value 0.984 | S. cerevisiae deletion strains, locus YMR223W, strain ubp8, stronger effect = lower value 0.986 | S. cerevisiae deletion strains, locus YMR263W, strain SAP30, stronger effect = lower value 1.01 | [2] 0.872 | S. cerevisiae deletion strains, locus YNL067W, strain RPL9B, stronger effect = lower value 1.03 | [3] 1.04 | S. cerevisiae deletion strains, locus YNL233W, strain BNI4, stronger effect = lower value 1.01 | S. cerevisiae deletion strains, locus YNL250W, strain rad50, stronger effect = lower value 0.983 | S. cerevisiae deletion strains, locus YNL271C, strain bni1, stronger effect = lower value 0.968 | S. cerevisiae deletion strains, locus YNL298W, strain CLA4, stronger effect = lower value 0.99 | S. cerevisiae deletion strains, locus YNL307C, strain MCK1, stronger effect = lower value 0.989 | S. cerevisiae deletion strains, locus YNR052C, strain pop2, stronger effect = lower value 0.983 | S. cerevisiae deletion strains, locus YOL006C, strain TOP1, stronger effect = lower value 1.05 | S. cerevisiae deletion strains, locus YOL012C, strain htz1 1.02 | S. cerevisiae deletion strains, locus YOL147C, strain pex11, stronger effect = lower value 0.983 | S. cerevisiae deletion strains, locus YOR061W, strain CKA2, stronger effect = lower value 0.993 | S. cerevisiae deletion strains, locus YOR069W, strain VPS5, stronger effect = lower value 0.983 | S. cerevisiae deletion strains, locus YOR136W, strain idh2, stronger effect = lower value 0.995 | S. cerevisiae deletion strains, locus YOR144C, strain elg1, stronger effect = lower value 0.984 | S. cerevisiae deletion strains, locus YOR184W, strain ser1, stronger effect = lower value 0.995 | S. cerevisiae deletion strains, locus YOR316C, strain cot1, stronger effect = lower value 0.972 | S. cerevisiae deletion strains, locus YPR119W, strain clb2, stronger effect = lower value 0.991 | S. cerevisiae deletion strains, locus YPR141C, strain kar3, stronger effect = lower value 0.978 | S. cerevisiae deletion strains, locus YPR163C, strain tif3, stronger effect = lower value 0.988 | S. cerevisiae deletion strains, locus YPR167C, strain met16, stronger effect = lower value 0.978 | S. cerevisiae deletion strains, strain wtn01, stronger effect = lower value 0.992 | S. cerevisiae strains, strain wild type, stronger effect = lower value 0.996
